Results published in PubChem BioAssay AID488839 (Broad Institute, 2010).
About 35 (0.01%) of roughly 330,000 compounds were called active. Only a sample is shown. Unmarked numbers belong to inactive results.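 Rule for the calls: active = highest replicate inhibition of at least 50% and at least 75% of replicates reaching 50%; inconclusive = only one of the two criteria met; inactive = both criteria failed.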

These molecules were tested against Cyclin-dependent kinase 5 (Homo sapiens) + Cyclin-dependent kinase 5 activator 1 (Homo sapiens) (UniProt Q00535+Q15078) (assay: inhibitors of human CDK5/p35 kinase, primary screen, biochemical, single concentration (AID 488839;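 note: plate controls were DMSO neutral control for no effect and GW8510 at 10 µM for full effect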)). Conditions: Recombinant CDK5/p35, ADP-Glo luminescence, 60 min; at 10 µM; hits give high values.
Sequence of Cyclin-dependent kinase 5 (Homo sapiens) + Cyclin-dependent kinase 5 activator 1 (Homo sapiens) (Q00535 whole entry, looked up): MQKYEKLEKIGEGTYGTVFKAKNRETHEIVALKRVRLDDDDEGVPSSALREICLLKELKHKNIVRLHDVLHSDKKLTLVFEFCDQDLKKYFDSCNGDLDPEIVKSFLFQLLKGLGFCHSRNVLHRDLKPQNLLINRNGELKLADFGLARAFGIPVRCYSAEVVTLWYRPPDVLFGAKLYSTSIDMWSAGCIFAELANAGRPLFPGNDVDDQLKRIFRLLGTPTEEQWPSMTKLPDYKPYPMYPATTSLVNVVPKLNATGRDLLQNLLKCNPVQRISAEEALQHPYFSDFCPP
Sequence of Cyclin-dependent kinase 5 (Homo sapiens) + Cyclin-dependent kinase 5 activator 1 (Homo sapiens) (Q15078 whole entry, looked up): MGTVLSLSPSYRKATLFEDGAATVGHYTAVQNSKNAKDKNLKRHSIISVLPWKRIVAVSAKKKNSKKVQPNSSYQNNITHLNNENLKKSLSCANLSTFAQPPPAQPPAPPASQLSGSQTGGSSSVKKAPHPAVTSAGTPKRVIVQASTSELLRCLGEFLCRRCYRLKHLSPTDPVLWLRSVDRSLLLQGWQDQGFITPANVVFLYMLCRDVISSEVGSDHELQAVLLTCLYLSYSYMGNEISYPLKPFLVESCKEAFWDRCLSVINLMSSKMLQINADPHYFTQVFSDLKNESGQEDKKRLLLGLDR

| Structure (SMILES) | inhibition [%] |
| --- | --- |
| COc1ccc(-c2csc3nc(-c4ccccc4F)oc(=O)c23)cc1OC | -0.745 |
| CCCN1CNC(=S)N(CCc2ccccc2)C1 | 0.897 |
| OCc1n[nH]c(CO)n1 | -0.355 |
| CC(C)COC(=O)n1c(=O)oc2ccc(S(=O)(=O)N3CCCCC3)cc21 | -6.42 |
| COc1ccc(NC(=O)CC2C(=O)NC3CCCCC3N2C(=O)c2ccc(F)cc2)cc1 (stereo unspecified) | 0.318 |
| CN(CC(=O)Nc1ccc(F)cc1)CC(=O)N1CCCCC1 | 1.08 |
| Cc1coc2c(O)cc3c(c12)OC1(N2CCCCC2)C(=O)NCCCC31 (stereo unspecified) | -0.717 |
| CCCCN1C(=O)C(C)=C(C)C1OCCc1ccc(OC)c(OC)c1 (stereo unspecified) | 1.7 |
| N/C(=N\OC(=O)Nc1ccccc1)c1ccno1 | -1.08 |
| Cc1c2cnn(-c3ccccc3)c(=O)c2c(C)n1CCCC(=O)N1CCN(C)CC1 | 0.518 |
| COc1ccccc1NC(=O)CSc1nnc(-c2ccoc2C)n1CCc1ccccc1 | -0.569 |
| COc1ccccc1NC(=O)c1ccc(N2CC3CC(C2)c2cccc(=O)n2C3)c(NC(=O)c2cccnc2)c1 (stereo unspecified) | -1.98 |
| CC1C(C)N(C(=O)CCl)c2ccccc2N1C(=O)CCl (stereo unspecified) | 1.01 |
| C[C@H](NC(=O)C1CC(=O)N(c2ccc3c(c2)OCO3)C1)C(=O)NCc1ccco1 (stereo partly specified) | -0.436 |
| CCc1n[nH]c(=S)n1/N=C/c1c[nH]c2ccc(Br)cc12 | 2.39 |
| COC(=O)Cc1ccc(OCC(=O)NC2CCCC2)cc1 | 0.995 |
| O=C(Nc1c2c(nn1-c1ccc(F)cc1)CS(=O)C2)C12CC3CC(CC(C3)C1)C2 (stereo unspecified) | -0.258 |
| Cc1cccc(C(=O)NCc2nnc(SC(C)C(=O)Nc3nnc(C)s3)n2C)c1 (stereo unspecified) | 1.14 |
| COc1ccc(Cl)cc1NC(=O)COC(=O)C(CC(C)C)N1C(=O)C2CC=CCC2C1=O (stereo unspecified) | -0.94 |
| CCOC(=O)c1ccc2[nH]c(C)c(CN3CCN(C)CC3)c(=O)c2c1 | -4.67 |
| COc1ccc(OC)c(NC(=O)CN(Cc2ccc(Cl)cc2)S(C)(=O)=O)c1 | 0.423 |
| O=C(CSc1nnc(SCc2ccc(Cl)cc2)s1)N/N=C/c1ccccc1Cl | -1.05 |
| O=S(=O)(NCCSc1ccccn1)c1ccc(Cl)cc1 | 0.39 |

| Structure (SMILES) | inhibition [%] |
| --- | --- |
| O=C(C1CCN(C2CCN(Cc3ccc4cc(F)ccc4n3)CC2)CC1)N1CCCC1 | 0.175 |
| COc1ccc(C(=O)Cn2nnc(-c3ccc(N4CCOCC4)cc3)n2)cc1OC | -3.2 |
| COC(=O)c1c(NC(=O)c2c(Cl)cnn2C)sc(C)c1C | -2.29 |
| O=c1[nH]c2ccc(S(=O)(=O)N3CCCC3)cc2[nH]1 | -0.663 |
| CCOc1ccc(OCCSc2nc3ccccc3n2CC(=O)O)cc1 | 0.306 |
| Cc1nc(-c2nnc(SCC(=O)Nc3cc(C(F)(F)F)cc(C(F)(F)F)c3)n2C)cs1 | -0.227 |
| CCCCCCCC(=O)OC(CN1CCCCCC1)CN1CCCC1=O (stereo unspecified) | 0.855 |
| CC(CC(=O)Nc1ccc(F)cc1F)S(=O)(=O)c1ccc2c(c1)NC(=O)CO2 (stereo unspecified) | 0.798 |
| COc1ccccc1NC(=O)C1CCCN(c2cc(C)nc3ncnn23)C1 (stereo unspecified) | 0.792 |
| Cc1cccc(C)c1NC(=O)CNC(=O)C1CCCC1 | 0.783 |
| Cc1ccc(Nc2cc(=O)n(C3CCCCC3)c(=O)[nH]2)cc1C | -0.561 |
| CC(C)NC(=O)COCc1cc(-c2ccc3c(c2)OCO3)on1 | -3.05 |
| CC(=O)Nc1ccc(OC(=O)COc2ccc(Br)cc2)cc1 | -1.45 |
| CCCNC(=O)c1c(Cl)cnn1-c1ccc(C)cc1 | -0.745 |
| Cc1noc(C)c1NC(=O)Nc1ccc2c(c1)C(=O)N([C@H](C)CO)C[C@H](C)[C@@H](CN(C)S(=O)(=O)c1cn(C)cn1)O2 | 0.62 |
| O=C(CCc1nnc2ccc(NCc3ccco3)nn12)Nc1cc(F)ccc1F | 0.605 |
| O=C(O)Cn1c(Cc2ccccc2)nc2ccccc21 | -0.592 |
| COc1ccc(C2OC(=O)CC2C(=O)NC(C)C)cc1 (stereo unspecified) | -11.3 |
| O=C(CC1Nc2ccccc2NC1=O)Nc1ccccc1 (stereo unspecified) | 1.13 |
| CCCCCCSc1ccc([C@@H]2[C@@H]3C(=O)N(CC)C(=O)[C@@H]3[C@]3(C(=O)OC)CCCCN23)cc1OC | -6.06 |
| Cc1ccccc1NS(=O)(=O)CCCCC(Cl)(Cl)Cl | -0.0868 |
| O=C(COc1coc(CN2CCN(c3ccccc3F)CC2)cc1=O)N1CCc2ccccc21 | 0.232 |
| COc1ccc(Cl)cc1NC(=O)CN(C)CC(=O)Nc1ccc2c(c1)OCO2 | 1.26 |

| Structure (SMILES) | inhibition [%] |
| --- | --- |
| O=Cc1c(N2CCN(c3cccc(Cl)c3)CC2)nc2ccccn2c1=O | -1.83 |
| CN1CCN(S(=O)(=O)c2ccc(N3CCN(S(=O)(=O)c4cccs4)CC3)nc2)CC1 | -0.333 |
| CCC(C)c1ccccc1N1CC(C(=O)N2CCN(S(=O)(=O)c3ccc(F)cc3)CC2)CC1=O (stereo unspecified) | 0.723 |
| CC(C)[C@H](NC(=O)N1CCn2c1nc1ccccc12)C(=O)NC1CC1 | 2.48 |
| COc1cc(C(=O)N2CCN(S(=O)(=O)c3ccc(C(C)C)cc3)CC2)ccc1OCC(=O)N1CCOCC1 | -0.998 |
| Cc1cccc(NC(=O)c2ccc(OCC(=O)NCc3ccccc3)cc2)c1C | 0.801 |
| Cc1nc2c(-c3ccc(F)cc3)c(C)nn2c(C)c1CCC(=O)NCc1ccco1 | -0.00338 |
| CCc1ccc(C(=O)CSc2nnc(C)c(=O)[nH]2)cc1 | -0.74 |
| Cc1cc(C)cc(Oc2nc3c(C)cccn3c(=O)c2/C=C(\C#N)C(=O)NC2CCS(=O)(=O)C2)c1 (stereo unspecified) | 0.399 |
| CC(C)[C@H](NC(=O)N1CCn2c1nc1ccccc12)C(=O)NCCc1ccccc1 | 1.82 |
| COC(=O)c1ccccc1NC(=O)C1CCN(S(=O)(=O)c2cc(OC)ccc2OC)CC1 | 0.427 |
| N#Cc1ccc(C(=O)Nc2nc(-c3cccs3)c(C(=O)C(F)(F)F)s2)cc1 | -1.16 |
| O=C(Cn1nc(Cc2cccnc2)c2ccccc2c1=O)NCC1CCCO1 (stereo unspecified) | -0.846 |
| CCOC(=O)Cc1c(C)nc2c(C#N)c(C)nn2c1C | -2.18 |
| CC(C)CCN(C(=O)c1csnn1)C(C(=O)NC1CCCC1)c1ccccc1 (stereo unspecified) | 0.702 |
| COCc1c(N)c(C)nc(Cl)c1C#N | 11.1 |
| O=C(Cn1nc(C(=O)O)c2ccccc2c1=O)Nc1ccc(F)cc1 | 0.796 |
| CCC(C)(C)NC(=O)C(c1ccc(OC)cc1)N(C(=O)CCC(=O)Nc1cc(C)on1)c1ccc(OC)cc1OC (stereo unspecified) | -0.155 |
| CCSc1ccccc1C(=O)NCc1ccc(OC)cc1 | 0.696 |
| COc1ccc(OC)c(/C(C)=N\NC(=O)c2cc3cc(Cl)ccc3n2C)c1 | 0.107 |
| CS(=O)(=O)N(CC(=O)N1CCCCCC1)c1cccc(Cl)c1Cl | 0.703 |
| CCOc1ccc(C(=O)NC2CCN(CC(=O)NCc3cccs3)CC2)cc1 | 1.1 |
| CC(C)CCNC(=O)C1CCCN(S(=O)(=O)c2ccc(F)cc2)C1 (stereo unspecified) | -0.29 |

| Structure (SMILES) | inhibition [%] |
| --- | --- |
| COc1ccc(-c2nc3n(c(=O)c2C#N)CCS3)c(OC)c1 | 0.425 |
| CC(Sc1nnnn1C)C(=O)NC(=O)NC1CCCCC1 (stereo unspecified) | -1.1 |
| CCc1c(C)nc2c(-c3ccccc3)c(C)nn2c1Nc1ccc(NC(C)=O)cc1 | 0.169 |
| CCN(C(=O)COC(=O)c1ccccc1O)c1cccc2ccccc12 | -1.97 |
| COc1cccc(CC2(CO)CCCN(Cc3ccc(OC(F)F)cc3)C2)c1 (stereo unspecified) | 0.552 |
| Cc1ccc(C2SCC(=O)N2c2ccccc2)cc1 (stereo unspecified) | 0.449 |
| COC(=O)Nc1ncc(CN2C(=O)c3ccccc3C2=O)s1 | 0.873 |
| CCC(C)NC(=O)Cn1nc(C(F)(F)F)c2c1CCC2 (stereo unspecified) | -1.07 |
| Cc1ccc(C)c(NS(=O)(=O)c2cc(Br)cnc2N)c1 | -0.401 |
| CSCCC(NS(=O)(=O)c1ccccc1F)C(=O)N1CC=C(c2ccccc2)CC1 (stereo unspecified) | 0.0413 |
| CCCCCCCC[n+]1cccc(C(=O)N2c3c(nc(N)[nH]c3=O)NC(C)C2C)c1 (stereo unspecified) | -4.49 |
| CC(OC(=O)Cc1ccc(F)cc1)C(=O)N1CCc2ccccc21 (stereo unspecified) | -7.94 |
| O=C(O)/C(=C/c1cccnc1)NC(=O)c1ccccc1 | 1.62 |
| O=C(O)CN1C(=O)CC(Cc2ccccc2)C1=O (stereo unspecified) | -1.35 |
| CC(Nc1ccccc1)c1cccnc1 (stereo unspecified) | -1.25 |
| Cc1nc2nc(COc3ccccc3)[nH]n2c(=O)c1Cc1ccccc1 | -2 |
| Cc1csc(OCC(=O)Nc2ccc(C)c(C)c2)n1 | -0.147 |
| CCS(=O)(=O)c1ccc(C(=O)NC)c(Cl)c1Cl | -2.96 |
| CCc1cccc(C)c1N(C(=O)Cn1c(CO)nc2ccccc21)C(C)COC (stereo unspecified) | -0.226 |
| O=c1c2ccccc2ccc2ccc(P(=O)(O)O)cc12 | 1.94 |
| CCC(C)N(C(=O)Cn1nc(C)c([N+](=O)[O-])c1C)C1CCS(=O)(=O)C1 (stereo unspecified) | -0.0593 |
| Cc1c(CCO)c(=O)[nH]n1C(=O)c1c(F)cccc1F | 0.283 |
